Wnt bcat act – Wnt/beta-catenin pathway activators, primary screen, cell-based, plate reader, single point. AID 743398, 2014. 300,000 tested, 1.2% active. activation, % at 9.35 µM. Wnt/beta-catenin reporter cell assay, activator; in the data active = activation above about 30%, passing the limit was not always enough; inconclusive = no clear call, values can overlap the other calls;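 also: 0% = neutral control wells and 100% = positive control wells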
GAA850 FXN act – FXN promoter activators, primary screen, cell-based, luciferase luminescence, HEK293 lucGAA850; HEK293 lucGAA850 FXN promoter luciferase reporter, 24 h; percent of 10 µM SAHA response; activation, % at 6 µM; 360,000 tested, 0.56% active;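 active = activation above the average of all compounds screened plus 3 SD, cutoff fixed separately per campaign, cut at about 7.5% in these data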;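 also: 0% = DMSO wells and 100% = 10 µM SAHA wells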
esBAF inh – Bmi1 luciferase reporter increase in mESCs, primary screen, esBAF inhibitor project, mouse ES cells, Bmi1 luciferase knock-in, single point | 350,000 tested, 2% active | 24 h; 100% = twice the neutral-well signal | reporter increase, % at 12.5 µM; in the data active = activation above about 40%; inconclusive = no clear call, values can overlap the other calls;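 also: 0% = median of the plate's neutral control wells and 100% = double that signal; a rise in the Bmi1 reporter signal indicates esBAF inhibition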
MITF act – activators of MITF-driven TRPM1 promoter reporter, primary screen, cell-based, SK-MEL-5, luciferase, single point; SK-MEL-5 TRPM1-promoter luciferase, 24 h; % of positive control, neutral wells = 0; activation, % at 12.5 µM; 300,000 tested, 0.75% active;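 active = mean activation of at least 80% with every replicate also reaching 80%; inconclusive = mean reaches 80% but some replicate falls short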;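 also: 0% = neutral control wells and 100% = parthenolide positive control wells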
* marks the source's active call; other numbers are inactive results. A selection: hits, their analogues and other compounds. The true share with any hit is near 2.8%.

Screening CC1CCN(c2ccc3c(c2)S(=O)(=O)c2ccccc2C3=O)CC1 returned Wnt bcat act 52.2*, GAA850 FXN act 3.7, esBAF inh 52.7* and MITF act 85.6*.
COc1ccc2nc(SCC(=O)c3ccco3)[nH]c2c1 was read as Wnt bcat act 33.1*, GAA850 FXN act 4.8, esBAF inh 36.3 and MITF act 95.1*.
`COc1ccc(NC(=S)N2CCC(c3ccccc3)C2)cc1` (stereo unspecified) gave Wnt bcat act inconclusive, GAA850 FXN act 5.7, esBAF inh inconclusive and MITF act 108.1*.
`O=C(c1ccc(Cl)cc1)N1CCn2c1nc1ccccc12` gave Wnt bcat act 2.4, GAA850 FXN act 3.5, esBAF inh 49.1* and MITF act 62.1.
O=C(Nc1ccccc1)O/N=C/c1ccc(F)cc1 was read as Wnt bcat act 14.2, GAA850 FXN act 1.0 and esBAF inh 48.0*.
For Cc1ccc(S(=O)(=O)Nc2cccc3c2O[C@@H](CN(C)C(=O)Nc2ccc4c(c2)OCO4)[C@@H](C)CN([C@@H](C)CO)C3=O)cc1 the results were esBAF inh 72.7*.
CC(=O)Nc1ccc(NC(=S)NC(=O)C2CC2)cc1 was read as Wnt bcat act 3.0, GAA850 FXN act 2.6, esBAF inh 6.2 and MITF act -7.3.
`Cc1ccc2cc3cc(C(=O)N4CC(C)CC(C)C4)oc3nc2c1` (stereo unspecified) gave Wnt bcat act 21.1, GAA850 FXN act 2.8, esBAF inh -15.3 and MITF act 66.8.
Screening Cc1noc(C)c1NC(=O)Nc1ccc2c(c1)C(=O)N([C@H](C)CO)C[C@H](C)[C@H](CN(C)S(=O)(=O)c1ccc(F)cc1)OCCCC[C@H](C)O2 returned esBAF inh -5.0.
Screening O=C(CSc1nc2ccc(NC(=O)c3ccccc3C(=O)O)cc2s1)Nc1ccc(F)c([N+](=O)[O-])c1 returned Wnt bcat act 35.0*, GAA850 FXN act 1.0, esBAF inh -0.3 and MITF act -2.4.
For CN1C(=O)c2cc(NC(=O)C3CCOCC3)ccc2OC[C@H]2O[C@H](CC(=O)NCc3ccccc3F)CC[C@H]21 the results were esBAF inh -1.1.
`Cc1ccc(C(=O)NCCc2ccccc2)cc1S(=O)(=O)N1CCOCC1` gave Wnt bcat act 26.5, GAA850 FXN act 2.2, esBAF inh 68.1* and MITF act 70.7.
`Cc1cc(N2CCOCC2)nc2ccc(NC(=O)CCC(=O)N3CCN(c4ccccc4)CC3)cc12` gave Wnt bcat act 3.7, GAA850 FXN act 3.0, esBAF inh 53.2* and MITF act 79.8.
`CCCCC(=O)Nc1cc(C(=O)NCCc2ccccc2)ccc1Cl` gave GAA850 FXN act 2.4, esBAF inh inconclusive and MITF act 125.8*.
`Cc1ccc(-c2nc(N)s[n+]2-c2ccccc2)cc1` gave Wnt bcat act 53.5*, GAA850 FXN act 4.2 and MITF act 10.0.
`COc1ccc(NC(=O)Nc2ccc3c(c2)C(=O)N([C@H](C)CO)C[C@@H](C)[C@@H](CN(C)S(=O)(=O)c2cn(C)cn2)O3)cc1` gave esBAF inh -5.4.
`C[C@H](CO)N1C[C@H](C)[C@H](CN(C)C(=O)c2ccccc2)Oc2cc(C#CC3(O)CCCC3)ccc2S1(=O)=O` gave esBAF inh 1.7.
Screening CN(C)c1ccc(C=NNC(=S)Nc2ccc(F)cc2)cc1 returned Wnt bcat act 8.0, GAA850 FXN act -0.1, esBAF inh 59.0* and MITF act 62.1.
Screening COc1ccc2c(=O)c(-c3nc(C)cs3)coc2c1 returned GAA850 FXN act 3.0 and MITF act -8.1.
Screening CC(=O)NCC1(O)CCCC(C)C1 (stereo unspecified) returned Wnt bcat act 40.8*, GAA850 FXN act -0.7 and MITF act 0.9.
Screening O=C(N/N=C/c1cn(-c2ccccc2)nc1-c1cc2ccccc2o1)c1cccnc1 returned Wnt bcat act 73.3*, GAA850 FXN act 6.7 and MITF act 6.6.
CCC(C)NC(=O)c1cc(CC(C)C)on1 (stereo unspecified) was read as Wnt bcat act 10.4, GAA850 FXN act 0.6 and esBAF inh 53.6*.
COC(=O)c1ccccc1NN=Nc1ccccc1[N+](=O)[O-] was read as Wnt bcat act 0.2 and GAA850 FXN act 1.0.
For COC(=O)/C(C(C)=O)=C(\C=C\N(C)C)N(C)C the results were Wnt bcat act 0.4, GAA850 FXN act -0.5, esBAF inh -7.0 and MITF act 0.0.
Cc1cc(F)ccc1-c1cc(C(=O)NC2CCCCC2)[nH]n1 was read as Wnt bcat act 12.7, GAA850 FXN act 5.4 and esBAF inh 61.8*.
`Cc1cccc(N2CCN(C(=O)c3ccc4nc(N5CCCCC5)sc4c3)CC2)c1C` gave Wnt bcat act 10.9, GAA850 FXN act 5.4, esBAF inh 61.2* and MITF act 34.9.
O=C(Nc1cnn(Cc2ccc(F)cc2)c1)c1cc(-c2cccs2)on1 was read as Wnt bcat act 4.7, GAA850 FXN act 6.1 and MITF act -4.0.
Screening C[C@@H]1CN([C@H](C)CO)C(=O)c2cc(-c3ccc(F)cc3)cnc2O[C@H]1CN(C)C(=O)CN(C)C returned esBAF inh 2.4.
Screening O=C(Nc1ccc(Cl)cc1)c1cc(-c2cccs2)on1 returned Wnt bcat act -0.5, GAA850 FXN act 2.3, esBAF inh 4.5 and MITF act 72.8.
C[C@@H]1CCCCO[C@@H](CN(C)S(=O)(=O)c2cccs2)[C@H](C)CN([C@@H](C)CO)C(=O)c2cc(NS(=O)(=O)c3cccs3)ccc2O1 was read as esBAF inh 10.9.
`CCOc1cc(/C=C2\C(=O)N(CCC#N)N=C2C)ccc1OCC(N)=O` gave Wnt bcat act 0.2, GAA850 FXN act -2.1 and MITF act -5.3.
Screening COc1ccc(C(=O)/C=C/c2cc(C(=O)O)cc3c2OCOC3)c(O)c1 returned Wnt bcat act -0.2, GAA850 FXN act 2.2, esBAF inh 58.8* and MITF act -6.4.
Screening O=C(C1CCCC1)N1[C@@H]2CN(S(=O)(=O)c3ccc(F)cc3)c3ccccc3[C@@H]2[C@@H]1CO returned esBAF inh -4.4.
`O=c1c2cc(-c3ccccc3)sc2nc2n1CCC2` gave Wnt bcat act 60.2*.
For COc1ccc2[nH]c(-c3ccccc3)cc2c1 the results were Wnt bcat act 46.4*, GAA850 FXN act 3.4, esBAF inh inconclusive and MITF act 106.5*.

Screening results from PubChem.
